# Measurements taken from PubChem BioAssay AID485364 (National Center for Advancing Translational Sciences (NCATS), 2010).
# About 11,000 (3.1%) of roughly 360,000 compounds were called active. Roughly 4% stayed inconclusive and do not appear here. Shown is part of a subset that was picked to be rich in actives. Unmarked numbers belong to inactive results. The call rests on the fitted dose curve; in most records, active means well fitted inhibition curve with a large enough effect; inconclusive means small, poorly fitted or top-dose-only effect; inactive means no such curve, though single readings can be large or run the other way.
# Molecular target: Schistosoma mansoni thioredoxin glutathione reductase (TGR) (UniProt Q962Y6)
# Experiment: qHTS Assay for the Inhibitors of Schistosoma Mansoni Peroxiredoxins; further: nearly all actives have a fitted effect of over 60% in size
# Conditions: purified TGR, DTNB reduction, TNB absorbance 405 nm; series mostly up to 114 µM; activity change, negative = inhibition: at the top concentration
# Source text: Schistosomiasis is a major neglected tropical disease that currently affects over 200 million. It is caused by different species of flatworms, such as Schistosoma mansoni. Over the last century, drugs to treat the disease have evolved from potassium antimonyl tartrate, artemisinin, oxamniquine, to praziquantel, with praziquantel remaining the universally-used single drug of choice over the past three decades. However, transmission rates have changed little with praziquantel, and there is evidence for the development of drug resistant parasites. Because there is currently no suitable alternative therapy available, there is an urgent need to identify new targets and drugs for schistosomiasis treatment. Thioredoxin glutathione reductase (TGR), one uniquely positioned S. mansoni enzyme, has been identified as a major component of the worms' distinct and compressed antioxidant "firewall". TGR is a multifunctional enzyme that catalyzes the interconversion between reduced and oxidized forms of both glutathione (GSH) and thioredoxins, thus making it an attractive new antiparasitic target. Recently, a quantitative high-throughput screen of the NIH Molecular Libraries Small Molecule Repository (MLSMR, ~71K at the time of the screen in 2007) was performed using an assay that targeted both TGR and peroxiredoxin2 (Prx2, an H2O2-reducing enzymatic component of the S. mansoni redox "firewall") by following the decrease of NADPH fluorescence. […] Additional mechanistic link between exogenous NO donation and parasitic injury for the oxadiazole-2-oxide class of compounds was also expanded and better defined. Although the screen addressed both TGR and Prx2, the assay required post-screen target deconvolution for further characterization of the actives. In addition, the fluorescence assay was also subject to fluorescence interference from compound library members. We have developed a 1536-well-based kinetic HTS assay to address TGR alone. The assay followed the reduction of 5, 5'-dithiobis (2-nitrobenzoic acid) (DTNB) (Ellman's reagent) by NADPH and measured the increase in absorbance at 412 nm of the reaction product, TNB. […] This assay format can be used to screen the current MLSMR collection (with >300K compounds available) to find novel TGR inhibitors. Furoxan is a good choice to serve as a positive control in the primary HTS assay.
# Three microliters of reagents (100 uM NADPH and 20 nM TGR or 100 uM NADPH as no-enzyme control) were dispensed into 1,536-well black clear-bottomed plates. Compounds (23 nL) were transferred via Kalypsys pin tool equipped with 1536-pin array (10 nL slotted pins, V&P Scientific, San Diego, CA). The plates were then be incubated for 15 min at room temperature, and 1 uL aliquot of 500 uM NADPH were added, immediately followed by a 1 uL aliquot of 15 mM DTNB to start the reaction. The plate was transferred to a ViewLux high-throughput CCD imager (Perkin-Elmer, Wellesley, MA) where kinetic measurements of the TNB absorbance were acquired using a 405 excitation filter. Throughout the screen, reagent bottles and all liquid lines were made light-tight to minimize reagent degradation. All screening operations were performed on a fully integrated robotic system (Kalypsys, San Diego, CA) containing one RX-130 and two RX-90 anthropomorphic robotic arms (Staubli, Duncan, SC). Library plates were screened starting from the lowest and proceeding to the highest concentration, and a "double-dipping" step of the highest concentration was required to access higher concentrations of compounds. Vehicle-only plates, with DMSO being pin-transferred to the entire column 5-48 compound area, were inserted uniformly at the beginning and the end of each library in order to monitor for and record any shifts in the background, which can be affected by reagent dispensers or loss in enzyme activity overtime. […]
# On the % scale 0 is the no-effect control and ±100 the full control effect; potency means the concentration at half of the fitted maximal effect.
SMILES,"activity change, negative = inhibition",Potency
COc1ccc(CCNc2nc(-c3ccc(Cl)cc3)cc(C(F)(F)F)n2)cc1OC,0.381%,
CCCN(C(=O)Cn1cc(S(=O)(=O)N2CCN(c3ccccc3F)CC2)c2ccccc2c1=O)c1cccc(C)c1,-0.645%,
CNC(=S)N/N=C/c1ccc(N2CCOCC2)s1,,28.2 µM (active)
CCOc1ccc(N(CC)C(=O)c2cc3c(=O)oc4ccccc4c3s2)cc1,-10.1%,
CN(C)c1ccc(NC(=O)CSc2nc(-c3ccco3)cc(C(F)(F)F)n2)cc1,5.41%,
COc1ccc(-c2nc3sc(CCNC(=O)C(C)(C)C)c(C)n3n2)cc1,-1.4%,
Cc1cccc(C(=O)NC(=S)N(C)C2CCCCC2)c1,7.05%,
O=C(CN1C(=O)COc2ccccc21)Nc1ccc(F)cc1,,70.8 µM (active)
Cc1ccc(NC(=O)c2oc3ccc(S(=O)(=O)N4CCCCC4)cc3c2C)cc1Cl,7.17%,
CCO[C@H]1OC(C(=O)O)=C[C@@H](C2CCCCC2)[C@@H]1CCCO,-1.63%,
Cc1cc(Cl)ccc1OCC(=O)N(Cc1ccc(N(C)C)cc1)C1CCS(=O)(=O)C1 (stereo unspecified),-3.15%,
CC(C)CCN1CCN(Cc2ccc(C(F)(F)F)cc2)CC1CCO (stereo unspecified),-3.18%,
Cc1ccc(-n2ncc3c(=O)n(Cc4cccc(C(F)(F)F)c4)cnc32)cc1C,-1.38%,
COc1ccc(Cl)cc1NC(=O)CCn1c(=O)c2cccn2c2ccccc21,-1.03%,
Cc1cccn2c(=O)c(C(=O)NC(C)c3ccccc3)cnc12 (stereo unspecified),-2.19%,
Cc1cccc(-n2ccnc2SCC(=O)Nc2cc(C(F)(F)F)ccc2Cl)c1,0.387%,
CN1C(=O)/C(=N/OC(=O)c2ccccc2Br)c2ccccc21,,12.6 µM (active)
COc1ccc(-c2nc(CS(=O)CC(=O)NCc3ccccn3)c(C)o2)cc1 (stereo unspecified),,17.8 µM (active)
CCCNC(=O)C1CCC(Cn2c(=O)c3sccc3n(Cc3ccccc3F)c2=O)CC1 (stereo unspecified),-0.604%,
COc1ccc(OC)c(-c2nc(C(N)=O)c3c(n2)n(-c2ccc4c(c2)OCO4)c(=O)n3C)c1,-0.826%,
CC(/C=N/NC(=O)c1cc(-c2ccc3ccccc3c2)n[nH]1)=C\c1ccco1,-18.4%,
COC(=O)c1cc(NC(=O)c2cnc(SC)nc2-c2ccccc2)cc(C(=O)OC)c1,-6.7%,
COc1ccc(C2NC(=O)N(C)C3=C2C(=O)N(c2ccc(C(=O)O)cc2)C3)cc1 (stereo unspecified),9.85%,
CC1=C(C/C=C(\C)CCCC(C)CCCC(C)CCCC(C)C)C(=O)c2ccccc2C1=O (stereo unspecified),,28.2 µM (active)
CCOC(=O)c1ccc(NC(=O)CC2C(=O)N(c3cccc(OC)c3)C(=O)N2C2CCCCC2)cc1 (stereo unspecified),6.04%,
CC(=O)c1ccc(-c2nnc(CCC(=O)N(C)Cc3cnc4ccccn34)o2)s1,-14.4%,

SMILES,"activity change, negative = inhibition",Potency
O=C(Nc1cc(-c2nc3ccccc3o2)ccc1Cl)c1cc([N+](=O)[O-])ccc1N1CCOCC1,-0.536%,
Cc1cc(C)cc(NC(=O)CCCc2nc(-c3ccccc3Cl)no2)c1,6.16%,
O=C(Nc1ccc2nc(SCC(=O)N3CCCc4ccccc43)sc2c1)c1ccc(F)cc1,-0.299%,
CCOc1ccc(CNC(=O)C2CCCN(S(=O)(=O)N(CC)c3ccc(OCC)cc3)C2)cc1 (stereo unspecified),-9.5%,
Cc1cc(C)cc(C(=O)NC2C(=O)N3C(C(=O)O)=C(CSc4nnc(C)s4)CSC23)c1 (stereo unspecified),,5.01 µM (active)
CCOc1ccc(CNC(=O)c2cc(-c3ccc(Cl)s3)nc3ccccc23)cc1,-1.13%,
O=C(C1COc2ccccc2O1)N(Cc1cccnc1)c1nc2c(F)cc(F)cc2s1 (stereo unspecified),-3.03%,
CCOc1ccc(CNC(=O)c2cc(=O)[nH]c3ccc(S(=O)(=O)N4CCCCC4)cc23)cc1,8.92%,
Cc1onc(C(=O)Nc2ccc3c(c2)OCO3)c1[N+](=O)[O-],-12.1%,
CCCN(CCC)CCCNC(=O)Cn1cc2c(n1)-c1c(oc(C(=O)N3CCCC3)c1C)CC2,-2.8%,
O=C(NNC1CC(=O)N(c2cccc(Cl)c2)C1=O)c1cccnc1 (stereo unspecified),-28%,
Cc1ccc(S(=O)(=O)NCCSc2ccccc2)cc1[N+](=O)[O-],4.17%,
CCOc1ccc(NC(=O)CN(Cc2ccccc2)S(=O)(=O)c2ccc(Cl)cc2)cc1,-0.203%,
CCC(c1nnnn1Cc1ccco1)N(CCc1ccccc1)Cc1cc2cccc(C)c2[nH]c1=O (stereo unspecified),,22.4 µM (active)
Cc1ccc(C2=NN(C(=O)COc3ncnc4ccccc34)C(c3ccco3)C2)cc1 (stereo unspecified),-12.3%,
CN(C)CC1Oc2ccccc2OC1(O)c1ccccc1 (stereo unspecified),,0.355 µM (active)
CCOc1ccc(N(CC)C(=O)c2noc3c2COc2ccc(C)cc2-3)cc1,-10.9%,
Cc1ccc(C(=O)COC(=O)C(Cc2c[nH]c3ccccc23)NC(=O)c2ccc(Br)cc2)cc1 (stereo unspecified),0.457%,
CCOC(=O)c1cc2c(=O)n3ccccc3nc2n(CCCOC)c1=NC(=O)C(C)(C)Oc1ccc(Cl)cc1,9.19%,
Cc1ccc(C2c3[nH]c4ccccc4c3CCN2C(=O)c2cccc(C)c2)cc1 (stereo unspecified),5.12%,
CN(C)CCCn1c(N)c(C#N)c2nc(C#N)c(C#N)nc21,,20 µM (active)
COc1ccc(NC(=O)CSc2nccn2Cc2ccc3c(c2)OCO3)cc1,-0.823%,
COc1ccc(S(=O)(=O)N2CCC(C(=O)N3CCCC3)CC2)cc1C,-3.4%,
COC(=O)c1cccc(N(C(=O)c2ccco2)C(C(=O)NC2CCCC2)c2ccco2)c1 (stereo unspecified),,44.7 µM (active)
CCCn1c2ccccc2c2cnn(CC(=O)NCCCOC(C)C)c(=O)c21,-2.21%,
